Screening results: PubChem BioAssay, The Scripps Research Institute Molecular Screening Center
PAFAH1B2 FP inh = blocks human PAF acetylhydrolase 1b catalytic subunit 2; recombinant PAFAH1B2, FP-rhodamine activity probe, fluorescence polarization; inhibition, % at 3.39 µM; P68402; actives 1.2% (n = 340,000); AID 492953;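 active means inhibition above the mean of all tested compounds plus 3 SD, cut at about 24% in these data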;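 further: 0% = enzyme with DMSO and 100% = wells lacking PAFAH1B2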
PAFAH1B3 FP inh = blocks human PAF acetylhydrolase 1B catalytic subunit 3. Q15102. recombinant PAFAH1B3, FP-rhodamine probe, fluorescence polarization. inhibition, % at 3.39 µM. actives 0.28% (n = 340,000);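 active means inhibition above the screen-wide average of all tested compounds plus 3 SD, cut at about 25% in these data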;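 further: 0% = enzyme with DMSO only and 100% = wells lacking PAFAH1B3 protein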
PAFAH2 FP inh = PAFAH2 (human) inhibition; recombinant PAFAH2, FP-rhodamine activity probe, fluorescence polarization; inhibition, % at 3.39 µM; actives 0.99% (n = 340,000); Q99487; AID 492956;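 active means inhibition above the mean over all tested compounds plus 3 SD, cut at about 30% in these data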;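 further: inhibitors block probe labeling of enzyme so polarization drops; 0% = enzyme with DMSO and 100% = wells lacking PAFAH2 protein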
pPAFAH FP inh = inhibitors of human plasma PAF acetylhydrolase (pPAFAH) | Q13093 | recombinant pPAFAH, FP-rhodamine probe fluorescence polarization | inhibition, % at 3.39 µM | actives 1.5% (n = 330,000);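 active means inhibition above the mean inhibition across the screen plus 3 SD, cut at about 25% in these data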;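 further: inhibitors block binding of the rhodamine activity-based probe so polarization drops; 0% = enzyme with DMSO and 100% = wells lacking pPAFAH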
DAGLB inh = diacylglycerol lipase beta (human) inhibition. Q8NCG7. HEK293T DAGLB membrane lysate, EnzChek fluorogenic substrate. inhibition, % at 5.17 µM. actives 0.059% (n = 340,000). AID 504411; in the data active means inhibition above about 34%;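 further: 0% = enzyme with vehicle and 100% = wells lacking enzyme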
Target sequence (Q8NCG7 whole entry, looked up): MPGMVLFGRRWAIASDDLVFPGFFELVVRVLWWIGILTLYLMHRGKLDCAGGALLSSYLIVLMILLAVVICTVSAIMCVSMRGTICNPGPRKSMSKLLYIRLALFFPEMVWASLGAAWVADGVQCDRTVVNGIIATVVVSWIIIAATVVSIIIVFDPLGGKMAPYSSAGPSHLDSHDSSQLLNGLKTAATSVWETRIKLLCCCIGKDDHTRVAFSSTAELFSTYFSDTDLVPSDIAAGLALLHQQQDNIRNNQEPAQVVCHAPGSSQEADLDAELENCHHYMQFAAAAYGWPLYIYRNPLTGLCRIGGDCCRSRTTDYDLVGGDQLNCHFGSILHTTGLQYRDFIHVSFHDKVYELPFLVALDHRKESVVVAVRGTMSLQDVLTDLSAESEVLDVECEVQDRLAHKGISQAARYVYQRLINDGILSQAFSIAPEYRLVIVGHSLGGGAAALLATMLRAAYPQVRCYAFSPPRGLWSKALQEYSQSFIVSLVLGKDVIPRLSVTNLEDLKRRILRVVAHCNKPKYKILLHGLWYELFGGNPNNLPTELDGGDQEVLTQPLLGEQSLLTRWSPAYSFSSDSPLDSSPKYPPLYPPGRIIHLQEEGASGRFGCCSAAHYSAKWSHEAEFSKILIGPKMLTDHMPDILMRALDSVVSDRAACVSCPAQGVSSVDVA
HTRA1 inh = inhibitors of human serine peptidase HTRA1; Q92743; recombinant HTRA1, FP-rhodamine activity-based probe, fluorescence polarization; inhibition, % at 5.96 µM; actives 0.5% (n = 340,000); in the data active means inhibition above about 36%;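 further: 0% = enzyme with DMSO and 100% = wells lacking enzyme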
* marks the source's active call; other numbers are inactive results; nt = not tested or not shown. In the library only some 2.8% were active in any assay of this set; here they are far more common.

SMILES | PAFAH1B2 FP inh | PAFAH1B3 FP inh | PAFAH2 FP inh | pPAFAH FP inh | DAGLB inh | HTRA1 inh
COc1ccc(-c2sc3ccc(N4CCOCC4)cc3c2C#Cc2ccsc2)cc1 | -1 | -2 | 4 | 28* | -6 | -12
CC(C)(C)C(=O)Nc1nnc(SCC(=O)Nc2nccs2)s1 | 3 | 2 | 2 | 1 | 5 | -9
O=C(COC(=O)c1ccc(Cl)c(S(=O)(=O)N2CCCCC2)c1)NC1CCCCC1 | nt | nt | nt | nt | -7 | -1
C[C@H](OC(=O)NCc1ccc(C(F)(F)F)cc1)[C@@H]1O[C@@]2(C)CCC[C@@H]1O2 | 25* | -1 | 0 | -2 | -4 | -3
CC(C)(C)c1ccc(/C=C/C(=O)N2CCN(c3ncccn3)CC2)cc1 | 6 | 12 | 4 | 32* | 0 | -16
CCn1cc(C(=O)NCCCN2CCN(C)CC2)c(=O)c2cc(S(=O)(=O)N3CCc4ccccc4C3)ccc21 | 4 | 10 | -3 | 3 | 0 | 11
COCC(=O)OCC(=O)Nc1ccccc1-c1ccccc1 | 6 | 2 | 5 | 2 | -2 | 0
COc1cc(C(=O)ON=C2C(C)=CC(=O)C=C2C)cc(OC)c1OC | 7 | 9 | 83* | 5 | 1 | -1
COc1ccc(OCc2cccc(C(=O)Nn3cc([N+](=O)[O-])cn3)c2)cc1 | 29* | -4 | 3 | 4 | 1 | 0
CN(C)c1ccc2cc(S(=O)(=O)O)cc(O)c2c1 | 38* | 52* | 38* | nt | 4 | 36
COc1ccc(S(=O)(=O)N(C)C[C@H]2Oc3ccc(NS(=O)(=O)c4ccc(F)cc4)cc3C(=O)N([C@H](C)CO)C[C@@H]2C)cc1 | 25* | 4 | -1 | 14 | -1 | -9
COc1ccccc1-n1cnc2cc(NS(=O)(=O)c3ccc(Br)cc3)ccc21 | 25* | 6 | 0 | 4 | 0 | -66
C[C@H]1CN([C@@H](C)CO)C(=O)Cc2cc(NC(=O)CCC(F)(F)F)ccc2O[C@H]1CN(C)S(=O)(=O)c1ccc(Cl)cc1 | 13 | 3 | 3 | 4 | -2 | -7
Cc1ccc(-c2cc(C(F)F)nc(NCc3cccnc3)n2)cc1 | 2 | 1 | -14 | 26* | -1 | -32
O=C(C[C@H]1C/C=C\CC[C@H](Cc2ccc(F)cc2)C(=O)O[C@@H](c2ccccc2)CNC1=O)N[C@H](CO)Cc1ccccc1 | 13 | 2 | 7 | 2 | 1 | -10
Cc1ccc(Cl)cc1N1CCN(C(=O)CN(c2ccccc2)S(=O)(=O)N(C)C)CC1 | 3 | 1 | 7 | 5 | -5 | -12
Cc1ccccc1C(=O)c1cccn1CC(=O)NCc1ccc(Cl)cc1 | 31* | 10 | 6 | 1 | -4 | -8
CC1CCN(S(=O)(=O)c2ccc(NC(=O)[C@@H]3CCCN3C(=O)c3cccs3)cc2)CC1 | 37* | -6 | 1 | 25* | -2 | -24
CCCCN(CCCNC(=O)C1CCN(S(=O)(=O)CC)CC1)c1ccccc1 | 3 | -2 | 5 | 28* | 4 | 10
COc1ccc(Cl)cc1CNC[C@H]1O[C@@H](n2ccc(N)nc2=O)[C@H](O)[C@@H]1O | nt | nt | nt | nt | -2 | 4
O=C(C[C@@H]1C/C=C\CC[C@@H](Cc2ccc(F)cc2)C(=O)OC[C@@H]2CCCN2C1=O)N[C@H](CO)Cc1ccccc1 | 9 | -1 | 4 | -4 | -1 | -8
Cc1ccc(CS(=O)(=O)Cc2ccc(C(=O)NCCCN3CC(C)CC(C)C3)o2)cc1 (stereo not drawn) | -6 | 2 | -2 | 31* | -1 | -4
CC(NC(=O)CCc1c[nH]c2ccccc12)c1ccccc1 (stereo not drawn) | 12 | 10 | 1 | 2 | 1 | 6
CC(=O)c1cc(F)ccc1OCC(=O)Nc1ccc2c(c1)OCO2 | -1 | 2 | 2 | 6 | -9 | -1
Cc1noc(C)c1COc1ccc(C(=O)NCCc2ccc(F)cc2)cc1 | 2 | 5 | 10 | 2 | 0 | -3
SMILES | PAFAH1B2 FP inh | PAFAH1B3 FP inh | PAFAH2 FP inh | pPAFAH FP inh | DAGLB inh | HTRA1 inh
COc1ccc(C2=CC3=C(Br)C(=O)C(C)(O)C(=O)C3=CO2)cc1 (stereo not drawn) | 8 | 13 | 8 | 15 | 17 | 28
O=C(CSc1nc2ncc(Cl)cc2[nH]1)NCC(=O)Nc1ccc(F)c(F)c1F | 14 | 7 | 3 | 0 | 12 | -2
CCOCCCNC(=O)Cc1c(C(=O)O)[nH]c2ccc(Cl)cc12 | 30* | -4 | 0 | -1 | 2 | 2
O=C(Nc1sc(-c2ccccc2)cc1C(=O)O)c1ccccc1 | 32* | 9 | 15 | 24 | 10 | -16
CCOC(=O)c1c(NC(=O)C(C)Sc2cccc[n+]2[O-])sc2c1CCN(Cc1ccccc1)C2 (stereo not drawn) | -2 | 7 | -16 | 33* | -2 | 1
CCn1c2ccccc2c2cc(NC(=O)c3ccc(=O)oc3)ccc21 | nt | nt | nt | 33* | nt | nt
Cc1cccc(C)c1-n1c(C)nn(-c2ncc(C(F)(F)F)cc2Cl)c1=O | 4 | 5 | -2 | -2 | 0 | 3
O=C(Nc1ncc([N+](=O)[O-])s1)c1cccc([N+](=O)[O-])c1 | 8 | 5 | 0 | 3 | 4 | 1
C/C=C(\C)CN1CCCC(CO)(Cc2ccccc2)C1 (stereo not drawn) | 4 | 7 | -1 | -6 | 1 | 1
CC1(C)NC(=O)N(CCCCOc2ccc(Br)cc2Cl)C1=O | 24* | 7 | -5 | 3 | 0 | -2
COc1ccc(S(=O)(=O)N2CCCC(C(=O)NC3CC3)C2)cc1OC (stereo not drawn) | -1 | 11 | -3 | 2 | 1 | 3
Nc1ccc(O)cc1 | nt | nt | nt | 38* | nt | nt
O=C(NCCSc1ccc(Br)cc1)c1ccc2nc[nH]c2c1 | 47* | 17 | 2 | 30* | 0 | -5
CC(=O)c1ccc(N2CCN(S(=O)(=O)c3c(C)[nH]c(C)c3C(=O)N3CCCC3)CC2)cc1 | -6 | -1 | -5 | 5 | 1 | 1
C[C@@H](OC(=O)c1[nH]cnc1C(=O)NCc1ccc(CNC(=O)OC(C)(C)C)cc1)c1ccccc1 | -1 | 5 | -4 | 8 | -4 | -29
O=C(COC(=O)c1ccc[n+]([O-])c1)Nc1ccc([N+](=O)[O-])cc1C(F)(F)F | 7 | 1 | 9 | 1 | 1 | 0
CC(O)[C@H]1CNC(=O)C(=O)N1CCC12CC3CC(CC(C3)C1)C2 (stereo partly drawn) | 25* | 10 | 13 | 0 | 1 | -6
COc1ccc(C(=O)ON=C2CCN(c3ccc([N+](=O)[O-])cc3)CC2)cc1 | 7 | 3 | 89* | 5 | -2 | -15
